According to PubChem BioAssay AID1159580 (chemical genetic matrix, 2015):
Several values for one entry are separate records, joined by “and”; a condition that tells them apart may be missing. Equal entries are not always repeated. Screen size: about 5,500 compounds; about 2,000 (36%) were called active. About 18% were inconclusive and are not listed. Rule as the data show it: active = normalized growth mostly below about 0.91 (no sharp cut-off); inconclusive = no clear call, values can overlap the other calls; inactive = mostly above about 0.92. Some of the results follow.

Assay: chemical genetic growth profiling, strain panel (AID 1159580);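 also: tested at 20 µM; growth read once vehicle control cultures reached saturation at 30 °C; 1 = growth at the plate median or of vehicle wells; lower values mean less growth of the strain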
Conditions: growth OD

Measured: normalized growth

COc1ccc(Cl)cc1C(=O)NCCc1ccc(S(=O)(=O)NC(=O)NC2CCCCC2)cc1
inactive: S. cerevisiae deletion strains, locus YJR075W, strain HOC1, hits give low values 0.98 and 0.984 | S. cerevisiae deletion strains, locus YKL009W, strain mrt4, hits give low values 1.02 | S. cerevisiae deletion strains, locus YKL068W, hits give low values 1.04 | S. cerevisiae deletion strains, locus YKL085W, strain MDH1 (second series), hits give low values 0.977 | S. cerevisiae deletion strains, locus YKL085W, strain MDH1, hits give low values 0.977 | S. cerevisiae deletion strains, locus YKL160W, strain elf1, hits give low values 1.01 | S. cerevisiae deletion strains, locus YKL190W, strain CNB1, hits give low values 0.945 | S. cerevisiae deletion strains, locus YKR001C, strain vps1, hits give low values 0.997 | S. cerevisiae deletion strains, locus YKR026C, strain gcn3, hits give low values 0.989 | S. cerevisiae deletion strains, locus YKR091W, strain srl3, hits give low values 0.993 | S. cerevisiae deletion strains, locus YLL001W, strain dnm1, hits give low values 1.01 | S. cerevisiae deletion strains, locus YLL026W, hits give low values 0.995 | S. cerevisiae deletion strains, locus YLL041C, strain sdh2, hits give low values 1 | S. cerevisiae deletion strains, locus YLR027C, strain aat2, hits give low values 1.01 | S. cerevisiae deletion strains, locus YLR039C, strain RIC1, hits give low values 0.963 | S. cerevisiae deletion strains, locus YLR058C, strain SHM2, hits give low values 0.972 | S. cerevisiae deletion strains, locus YLR102C, strain apc9, hits give low values 0.989 | S. cerevisiae deletion strains, locus YLR113W, strain HOG1, hits give low values 1.01 | S. cerevisiae deletion strains, locus YLR221C, strain rsa3, hits give low values 1 | S. cerevisiae deletion strains, locus YLR258W, strain gsy2, hits give low values 0.982 | S. cerevisiae deletion strains, locus YLR262C, strain YPT6 (second series), hits give low values 0.999 | S. cerevisiae deletion strains, locus YLR262C, strain YPT6, hits give low values 0.915 | S. cerevisiae deletion strains, locus YLR268W, strain sec22, hits give low values 0.966 | S. cerevisiae deletion strains, locus YLR320W, strain mms22, hits give low values 1 | S. cerevisiae deletion strains, locus YLR330W, strain CHS5, hits give low values 0.994 | S. cerevisiae deletion strains, locus YLR342W, strain FKS1 (second series), hits give low values 1.1 | S. cerevisiae deletion strains, locus YLR342W, strain FKS1, hits give low values 1.01 | S. cerevisiae deletion strains, locus YLR357W, strain rsc2, hits give low values 0.998 | S. cerevisiae deletion strains, locus YLR370C, strain arc18, hits give low values 0.998 | S. cerevisiae deletion strains, locus YLR371W, strain rom2, hits give low values 1.01 | S. cerevisiae deletion strains, locus YLR384C, strain iki3, hits give low values 1 | S. cerevisiae deletion strains, locus YLR418C, strain cdc73, hits give low values 0.944 | S. cerevisiae deletion strains, locus YML016C, strain PPZ1, hits give low values 0.987 | S. cerevisiae deletion strains, locus YML032C, strain rad52, hits give low values 1.02 | S. cerevisiae deletion strains, locus YML120C, strain ndi1, hits give low values 1.02 | S. cerevisiae deletion strains, locus YML124C, strain tub3, hits give low values 1 | S. cerevisiae deletion strains, locus YMR058W, strain fet3, hits give low values 0.999 | S. cerevisiae deletion strains, locus YMR078C, strain ctf18, hits give low values 0.998 | S. cerevisiae deletion strains, locus YMR125W, strain sto1, hits give low values 0.992 | S. cerevisiae deletion strains, locus YMR129W, hits give low values 1.01 | S. cerevisiae deletion strains, locus YMR205C, strain PFK2, hits give low values 1 | S. cerevisiae deletion strains, locus YMR223W, strain ubp8, hits give low values 1.05 | S. cerevisiae deletion strains, locus YMR231W, strain pep5, hits give low values 1.01 | S. cerevisiae deletion strains, locus YMR263W, strain SAP30, hits give low values 0.961 and 1 | S. cerevisiae deletion strains, locus YMR307W, strain GAS1, hits give low values 1.06 and 0.976 | S. cerevisiae deletion strains, locus YNL067W, strain RPL9B, hits give low values 0.951 | S. cerevisiae deletion strains, locus YNL071W, strain lat1, hits give low values 1.01 | S. cerevisiae deletion strains, locus YNL128W, strain TEP1, hits give low values 0.911 | S. cerevisiae deletion strains, locus YNL153C, strain GIM3, hits give low values 0.943 and 1.04 | S. cerevisiae deletion strains, locus YNL175C, strain NOP13, hits give low values 1 | S. cerevisiae deletion strains, locus YNL183C, strain NPR1, hits give low values 0.947 | S. cerevisiae deletion strains, locus YNL197C, strain WHI3, hits give low values 1.01 | S. cerevisiae deletion strains, locus YNL209W, strain ssb2, hits give low values 1.01 | S. cerevisiae deletion strains, locus YNL224C, strain SQS1, hits give low values 1.01 | S. cerevisiae deletion strains, locus YNL233W, strain BNI4, hits give low values 0.978 | S. cerevisiae deletion strains, locus YNL248C, strain rpa49, hits give low values 1.01 | S. cerevisiae deletion strains, locus YNL250W, strain rad50, hits give low values 0.969 | S. cerevisiae deletion strains, locus YNL271C, strain bni1, hits give low values 0.999 | S. cerevisiae deletion strains, locus YNL298W, strain CLA4, hits give low values 0.987 | S. cerevisiae deletion strains, locus YNL307C, strain MCK1, hits give low values 1.03 | S. cerevisiae deletion strains, locus YNL322C, strain KRE1 (second series), hits give low values 0.999 | S. cerevisiae deletion strains, locus YNL322C, strain KRE1, hits give low values 0.975 | S. cerevisiae deletion strains, locus YNR049C, strain mso1, hits give low values 1 | S. cerevisiae deletion strains, locus YNR052C, strain pop2, hits give low values 1 | S. cerevisiae deletion strains, locus YOL006C, strain TOP1, hits give low values 0.875 | S. cerevisiae deletion strains, locus YOL012C, strain htz1 1.15 | S. cerevisiae deletion strains, locus YOL147C, strain pex11, hits give low values 1 | S. cerevisiae deletion strains, locus YOR001W, strain rrp6, hits give low values 1.01 | S. cerevisiae deletion strains, locus YOR061W, strain CKA2, hits give low values 0.96 | S. cerevisiae deletion strains, locus YOR069W, strain VPS5, hits give low values 1 | S. cerevisiae deletion strains, locus YOR070C, strain gyp1, hits give low values 0.995 | S. cerevisiae deletion strains, locus YOR080W, strain dia2, hits give low values 0.987 | S. cerevisiae deletion strains, locus YOR083W, strain WHI5 (second series), hits give low values 1.07 | S. cerevisiae deletion strains, locus YOR083W, strain WHI5, hits give low values 1.01 | S. cerevisiae deletion strains, locus YOR106W, strain vam3, hits give low values 1.01 | S. cerevisiae deletion strains, locus YOR136W, strain idh2, hits give low values 0.996 | S. cerevisiae deletion strains, locus YOR144C, strain elg1, hits give low values 0.999 | S. cerevisiae deletion strains, locus YOR184W, strain ser1, hits give low values 1.06 | S. cerevisiae deletion strains, locus YOR231W, strain MKK1, hits give low values 0.994 | S. cerevisiae deletion strains, locus YOR265W, strain rbl2, hits give low values 1 | S. cerevisiae deletion strains, locus YOR270C, strain vph1, hits give low values 0.998 | S. cerevisiae deletion strains, locus YOR290C, strain snf2, hits give low values 0.938 | S. cerevisiae deletion strains, locus YOR316C, strain cot1, hits give low values 0.994 | S. cerevisiae deletion strains, locus YPL051W, strain arl3, hits give low values 1.01 | S. cerevisiae deletion strains, locus YPL055C, strain LGE1, hits give low values 0.877 | S. cerevisiae deletion strains, locus YPL078C, strain atp4, hits give low values 1.01 | S. cerevisiae deletion strains, locus YPL106C, strain sse1, hits give low values 1.02 | S. cerevisiae deletion strains, locus YPL240C, strain hsp82, hits give low values 1 | S. cerevisiae deletion strains, locus YPL241C, strain CIN2, hits give low values 0.972 and 1.01 | S. cerevisiae deletion strains, locus YPL256C, strain CLN2, hits give low values 1.01 | S. cerevisiae deletion strains, locus YPR119W, strain clb2, hits give low values 0.986 | S. cerevisiae deletion strains, locus YPR141C, strain kar3, hits give low values 0.976 | S. cerevisiae deletion strains, locus YPR163C, strain tif3, hits give low values 1 | S. cerevisiae deletion strains, locus YPR167C, strain met16, hits give low values 0.993 | S. cerevisiae deletion strains, strain wtn01, hits give low values 0.98 | S. cerevisiae strains, strain wild type, hits give low values 0.97
